Our source for the growth values is PubChem BioAssay (NCI).

Values joined by “and” are separate entries in the source; they are usually repeats but may differ in a detail not shown here. Equal values may be shown once. About 83,000 compounds went through this panel and 20% of them were active in at least one assay; those are over-represented in the sample as a whole.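 Each cell line was grown in a 96-well plate and treated with one concentration of compound for 48 hours. Values below 10 were considered active.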 Values without a mark were called inactive. Active and inactive are the calls of the source.

The assay concerns MDA-MB-468 breast. Put plainly: NCI-60 one-dose screen, 48 h (100 = growth as untreated, 0 = no growth, -100 = all killed). The conditions noted are these: 10 µM unless noted.
For the molecule `O=C1c2cccnc2-c2ncccc21`, the growth was 100% [100 µM].
Then `Cc1ccc2c3c(cccc13)-c1ccccc1C2=O`, with 97%; and `CCCOC(=O)n1cccc1`, with 106%.
To `COC(=O)c1nc(-c2ccc(C)cc2)oc1S(=O)(=O)N1CCN(c2oc(-c3ccccc3)nc2C#N)CC1` belongs 93.9%.
To `CCCCCCNC(=O)Oc1ccc(/C(=C(/C)Cc2ccc(OC)cc2)c2ccc(OCCN3CCCCC3)cc2)cc1` belongs 88.6%; to `CC(=O)Nc1ccc(/C=N/N2CCCCCC2)cc1`, 98.6%; to `C=CCn1c(SCC(=O)Nc2ccc(C(=O)/C=C/c3ccc(Cl)cc3)cc2)nnc1-c1cc(-c2ccccc2)nc2ccccc12`, 61.6%.
Take `CN1c2ccccc2C(C)(C)C12C=Cc1cc(O)ccc1O2` (stereo not given): the growth is 4.08% (active).
With `Cc1ccc(Nc2ncnc3c2sc2ncccc23)cc1`, the growth is 93%.
Then `COc1ccc(C2c3[nH]c4ccc(Cl)cc4c3CCN2c2oc(CO)nc2C#N)cc1` (stereo not given), with 25.2%; and `CNC(=O)c1cc(Oc2ccc3nc(NC(=O)c4cc(C)cc(C)c4)sc3c2)ccn1`, with 50.2%.
Then `CCOc1ccc(-c2cnnn2-c2nonc2-n2cccc2)cc1`, with 10.6%.
`Cc1ccc(C(=O)N/N=C/c2cccc(Oc3ccccc3)c2)cn1`: the growth is 58.6%.
To `Nc1cc2nc3ccccc3sc-2cc1=O` belongs 72.9%; to `CCCCCCCCCCCCCCCCCCNC(=S)N/N=C/c1ccc(OC)c(OC)c1`, 93.5%; to `COc1ccc(-n2nc(C(=O)NCC(=O)Nc3nc4cc(OC)ccc4s3)c3ccccc3c2=O)cc1`, -8.37% (active).
On to `Cc1ccc(S(=O)(=O)n2cc(C(=O)C(=O)N3CCCCC3)c3ccccc32)cc1`, for which the growth was 40.2%.
In the case of `CCN(CC)CCNc1ccc([N+](=O)[O-])c2sc3cc(Cl)ccc3c(=O)c12`, the growth was 92.6%.
Then `O=C(/C=C/c1cccc(F)c1)c1cccc(OCCCCOc2cccc(C(=O)/C=C/c3cccc(F)c3)c2)c1`, with 87.2%.
Then `COc1ccc2nc(-c3ccc(OC)c(OC)c3)cc(-c3nnc(SCC(=O)Nc4ccc(/C(C)=N\O)cc4)n3-c3ccccc3)c2c1`, with 56.2%; and `COc1ccc(-n2c(C)cc(-c3ccccc3)c2C)cc1`, with -6.9% (active).
Then `O=C(CCCCC1CCSS1)Nc1ncnc2n[nH]c(-c3ccc(Oc4ccccc4)cc3)c12` (stereo not given), with 95.9%; and `N#Cc1c(-c2ccccc2)nc(SCC(O)CN2CCOCC2)nc1N1CCOCC1` (stereo not given), with 76.7%.
As to `O=C1C2CC=CCC2C(=O)N1CNc1ccc(Cl)cc1` (stereo not given), the growth is 91%.
Then `CCCCCCn1c(=N)n(CC(O)COc2cccc(C)c2)c2ccccc21` (stereo not given), with -68.7% (active).
To `COC(=O)OC1C(O[C@H]2C[C@H]3[C@@H]4CC=C5C[C@@H](O)CC[C@]5(C)[C@H]4CC[C@]3(C)[C@H]2[C@H](C)C(=O)CCC(C)C)OCC(O)C1OC1OCC(O)C(O)C1OC(=O)c1ccc(OC)cc1` (stereo not given in full) belongs -22.8% (active); to `c1ccc(-c2nnc(Nc3ccc4c(c3)OCCO4)o2)c(NCc2ccncc2)c1`, -33.4% (active); to `Oc1ccccc1/C=N\NC(=S)N/N=C/c1ccccc1O`, 32.2% and 11.3%.
Consider `NS(=O)(=O)c1cccc(Nc2nc(SCC(=O)c3ccc(Cl)cc3)nc3c2CCC3)c1`, for which the growth was 79.8%.
On to `O=C(O)c1cn(C2CC2)c2cc(N3CCN(Cc4nc5c(cnn5-c5ccc([N+](=O)[O-])cc5)c(=O)[nH]4)CC3)c(F)cc2c1=O`, for which the growth is 103%.
Then `Oc1ccc(Br)cc1/C=N/NC(=S)NC12CC3CC(CC(C3)C1)C2`, with 46.8%; and `COc1ccc2nc3cc(Cl)ccc3c(NCCCNC(C)=O)c2c1`, with 39.5%; and `CC[N+](CC)=c1ccc2nc3c(cc(NCc4ccccc4)c4ccccc43)oc-2c1`, with -88.7% (active).
Then `C#Cc1nc(C2=C(C)C(=O)/C(=N/OC(C)=O)C2)cs1`, with 69.9%.
To `Nc1nc(-c2cccc3ccccc23)cc2ccccc12` belongs -4.35% (active); to `CCC(=O)Nc1ccc(-c2nc(-c3cccc(OC)c3)c(-c3ccnc(Br)c3)[nH]2)cc1`, 38.9%.
Take `O=C(O)C(O)c1ccccc1` (stereo not given): the growth is 100%.
With `OCc1cnc2ccccc2c1NC1CCCCCC1`, the growth is 59.8%.
Then `C/C(=N\NC(=O)CSc1nc2sc3c(c2c(=O)n1-c1ccccc1)CCC(C)C3)c1ccc(Cl)cc1` (stereo not given), with -28% (active); and `CNc1ccc(NC)c2c1C(=O)c1ccccc1C2=O`, with -7.38% (active).
